Screening data: PubChem BioAssay, Center for Chemical Genomics, University of Michigan
Dicer processing: inhibitors of human Dicer processing of pre-microRNA; z-score at 25 µM; hit rate 6% among 47,000; cat-ELCCA pre-miR-21 Dicer processing, chemiluminescence; hits give high values; in the data active = z-score above about 3, passing the limit was not always enough;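 note: plate controls were vehicle for no effect and no enzyme for full effect; higher signal means more uncleaved substrate so more Dicer inhibition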
An asterisk follows results filed as active. This excerpt belongs to a sample that is enriched for hits.

SMILES	Dicer processing
Cc1nc(C)c(Oc2ccc(Cl)cc2Cl)c(NCc2ccc(Cl)cc2)n1	-0.55
Cc1ccc(-c2csc3nc(-c4cccs4)oc(=O)c23)cc1	5.44*
CCOc1cc(CNc2ncn[nH]2)cc(Cl)c1OC	2.33
CC(C)(C)OC(=O)NC(COCc1ccccc1)C(N)=O (configuration not stated)	-0.63
O=C(Oc1ccccc1)OC1CCS(=O)(=O)C1 (configuration not stated)	4*
FC(F)(F)c1ccc(-c2nnc(-c3ccc4nccnc4c3)o2)cc1	-0.74
O=C1C=C(SCC(=O)Nc2ccc(Cl)cc2)SC(c2ccccc2)C1 (configuration not stated)	-0.76
COC(=O)c1ccc(/C=C/c2onc(C)c2[N+](=O)[O-])cc1	-2.12
CCOc1ccc2c(c1)C(C)=CC(C)(C)N2C(=O)Nc1ccc(F)cc1	0.91
O=C(O)C1C2CC=CC2c2cc(Br)cc3c2N1CC1CC=CC31 (configuration not stated)	25.8
CCCCc1c(COC)[nH]c(=O)[nH]c1=O	-0.51
COC(=O)c1sc(SC)c(C#N)c1-c1ccccc1Cl	-3.54
Clc1cc(Cl)c(Cl)c(-n2cccc2)c1Cl	-0.23
COc1ccc(C2Oc3ccccc3C3CC(c4ccccc4O)=NN32)cc1 (configuration not stated)	5.35
CCOC(=O)C(OC(=O)Nc1ccccc1)C(OC(=O)Nc1ccccc1)C(=O)OCC (configuration not stated)	1.91
CC(C)(C)NC1=C(C#N)C(=O)NC(c2ccccc2O)S1 (configuration not stated)	3.86*
Clc1ccc(-c2noc(CC3CCCCC3)n2)cc1	0.56
CCCSc1nnc2c(n1)OC(C)=Nc1ccc(Br)cc1-2	3.7*
Cc1cc(C)c(S(=O)(=O)Nc2cc(Cl)c3oc(=O)sc3c2)c(C)c1	12.4*
Cc1ccc(CN2CC34C=CC(O3)C(C(=O)OC(C)C)C4C2=O)cc1 (configuration not stated)	0.5
CCOC(=O)c1ccc2nc3c(nc2c1)C(O)=C3O	8.52
CCC(C)Nc1ncnc2sccc12 (configuration not stated)	-0.16
CCCCC(=O)Nc1nc2ccccc2s1	-0.22
Nc1nc2nc(-c3ccc(OCc4ccccc4)cc3)cc(C(F)(F)F)n2n1	0.12
NC(=O)CSc1ccc2ccccc2n1	-0.57
SMILES	Dicer processing
C=CCN/C(SC)=C(\C#N)S(=O)(=O)c1ccc(Cl)cc1	-4.35
CCOC(=O)C1=C(C)NC(C)=C(C(=O)OC)C1c1cccc([N+](=O)[O-])c1 (configuration not stated)	0.15
COc1ccc(N2C(=O)CCC2=O)cc1	-0.74
CCOC(=O)c1c(NC(=O)c2ccco2)sc2c1CCCCC2	5.7*
Cc1ccc(Nc2nc(C)cc(C)c2C#N)cc1	2.9
CCSc1nnc2c(n1)OC(c1ccc(O)cc1)Nc1ccccc1-2 (configuration not stated)	-0.74
COC(OC)c1ccnc(SCc2ccc(Cl)cc2Cl)n1	-1.03
O=C(NNS(=O)(=O)c1cccc(C(F)(F)F)c1)c1cc2ncc(C(F)(F)F)cc2s1	-0.52
CC(=O)Nc1ccc(Br)cc1[N+](=O)[O-]	-0.93
COc1cc(-n2c(SCC(=O)c3ccccc3)nc3ccccc3c2=O)c(OC)cc1Cl	-0.01
CCCCNc1ncnc2c1sc1nc(N3CCCC3)c3c(c12)CC(C)(C)OC3	-0.26
FC(F)(F)Oc1ccc(NC(=S)N2CCc3c([nH]c4ccccc34)C2C(F)(F)F)cc1 (configuration not stated)	1.05
C1CN(c2nsnc2OCCOc2nsnc2N2CCOCC2)CCO1	-0.25
Nc1c(C(=O)NNC(=S)NCc2ccccc2)cnn1-c1ccccc1	2.56
O=C1C2C3c4ccccc4C(CO)(c4ccccc43)C2C(=O)N1c1ccc(F)cc1 (configuration not stated)	4.87*
CCCCSC1=C(C#N)C(=O)NC(c2ccc(N(C)C)cc2)S1 (configuration not stated)	-0.38
N#CC(c1cccc(C(F)(F)F)c1)c1cccc(C(F)(F)F)c1	-1.18
Cc1ccc(C)n1-c1ccc(C2(O)CCSc3ccccc32)cc1 (configuration not stated)	2.38
O=C(NC(=S)N1CCCCC1)c1ccccc1	1.36
Cc1ccc(C(=O)c2ccccc2C(=O)O)cc1C	0.06
Brc1ccc(CN2CCN(Cc3ccco3)CC2)cc1	4.55*
Clc1ccc(CN2C3=NCCCN3c3ccccc32)cc1	0.55
Cc1ccc(-c2cc(C(F)F)n3ncc(C(=O)NC4CCCC4)c3n2)cc1	1.48
O=c1[nH]n(CCO)c(=O)c2ccccc12	0.19
COc1ccc(S(=O)(=O)N2CCN(C)CC2)c2ccccc12	6.13*
SMILES	Dicer processing
COc1ccc(-c2nc3ccccc3o2)cc1N	4.34*
COc1ccc(N2C(=O)CC(N3CCN(C)CC3)C2=O)cc1 (configuration not stated)	-1.6
N#CC1=C(N)Oc2c(ccc3ccccc23)C1c1ccc(Cl)cc1 (configuration not stated)	0.62
Cc1[nH]c2ccccc2c1C(=O)CSc1nnc(-c2ccco2)n1-c1ccccc1	4.68*
Cc1nn(C)cc1CNC(=O)c1cnn2c1NC(c1ccc(Br)cc1)CC2C(F)(F)F (configuration not stated)	0.99
CCOC(=O)c1sc2sc(-c3ccn[nH]3)c(C)c2c1C	-0.4
Cc1ccc(/C(O)=C2/C(=O)C(=O)N(c3cccnc3)C2c2ccc(O)cc2)cc1 (configuration not stated)	-0.09
COC(=O)C1=NN(c2ccc(OC)cc2)C2C(=O)N(c3ccc(Br)cc3)C(=O)C12 (configuration not stated)	0.67
Nc1ccccc1NC(=O)c1ccccc1O	0.52
CC(=O)Nc1ccccc1OCCN(Cc1ccccc1)C(=O)c1ccc(Cl)cc1	0.24
CSc1cc(C(C)(C)C)nn1S(=O)(=O)c1ccc(F)cc1F	-1.18
COc1cc(CN2CCN(Cc3ccco3)CC2)cc(OC)c1	0.39
Clc1ccc(-c2csc(-c3[nH]ncc3Br)n2)cc1	0.99
Cc1ccc(CSc2nc(C)cc(=O)[nH]2)cc1	-1.65
Cc1ccc(OCCSc2nc(C)cc(=O)[nH]2)cc1	4.88*
CC(=O)Nc1nc2ccccc2n1CCN(C)C	24.1
Cc1cc(C)c(S(=O)(=O)Nc2ccc(O)cc2)c(C)c1	1.44
FC(F)(F)c1nnc(Nc2cccnc2)s1	0.07
CCO/C=C(\C#N)S(=O)(=O)C(C)(C)C	0.23
O=C(NCc1ccccc1)N1c2ccccc2Sc2ccccc21	-0.87
Cc1cc(C)c2c(=O)[nH]c(SCC(=O)c3ccc(O)c(O)c3)nc2n1	3.66*
CN(C)c1ccc(-n2nnnc2SCc2cc(F)cc(F)c2)cc1	0.78
CSc1nnc2c(n1)OC(C1CC=C(C)CC1)Nc1ccccc1-2 (configuration not stated)	3.21*
O=C(c1cccnc1)N1CCN(c2ccc3ccccc3n2)CC1	4.24*
COc1ccc(C2C3C(=O)NC(=O)C3ON2c2ccccc2)cc1 (configuration not stated)	-0.09
SMILES	Dicer processing
COc1ccc(N2C(=O)CC(c3ccccc3)C2=O)cc1 (configuration not stated)	4.33*
Cc1cc(-c2nn(C)c(=O)c3ccccc23)cc(C)c1OCC(=O)NNS(=O)(=O)c1cc(Cl)ccc1Cl	-0.2
CC(=O)Nc1cccc(-n2nnc(SCC(=O)c3ccc4c(c3)OCCCO4)n2)c1	3.08*
Cc1ccc(N=Nc2c(C)[nH]n(-c3ccccc3)c2=O)c(C)c1	0.73
CC1(C)Cc2c(c(N3CCOCC3)nc3sc(C(=O)c4ccccc4)c(N)c23)CO1	3.16*
Cc1cc(C)c2oc(-c3cc(N)ccc3Cl)nc2c1	2.28
O=C(NCc1ccc(Cl)cc1Cl)c1cc2cc(Cl)ccc2[nH]1	1.92
COc1ccc(-c2nc3c4c5c(sc4ncn3n2)CCCCC5)cc1OC	1.11
